Experimental data taken from PubChem BioAssay (NCI).
Compounds without any hit were thinned out: in the full panel of roughly 83,000, 20% have a hit.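 Cells were grown in 96-well plates and exposed to the test compound at a single concentration for 48 hours; results are reported as percent growth, with values below 10 considered active.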 Values without a mark were called inactive. The source made the active and inactive calls.

Columns and labels:
Test in all cases: NCI-60 one-dose screen, 48 h (100 = growth as untreated, 0 = no growth, -100 = all killed)
Conditions in all cases: 10 µM unless noted
SK-MEL-2 melanoma = tested on: SK-MEL-2 melanoma
EKVX NSCLC = tested on: EKVX NSCLC
SN12C renal = tested on: SN12C renal
UO-31 renal = tested on: UO-31 renal
TK-10 renal = tested on: TK-10 renal
ACHN renal = tested on: ACHN renal
CAKI-1 renal = tested on: CAKI-1 renal
A498 renal = tested on: A498 renal
MOLT-4 leukemia = tested on: MOLT-4 leukemia
SR leukemia = tested on: SR leukemia
RPMI-8226 leukemia = tested on: RPMI-8226 leukemia
OVCAR-8 ovarian = tested on: OVCAR-8 ovarian
SK-OV-3 ovarian = tested on: SK-OV-3 ovarian
OVCAR-3 ovarian = tested on: OVCAR-3 ovarian
HS 578T breast = tested on: HS 578T breast
NCI/ADR-RES ovarian = tested on: NCI/ADR-RES ovarian
OVCAR-5 ovarian = tested on: OVCAR-5 ovarian
OVCAR-4 ovarian = tested on: OVCAR-4 ovarian
IGROV1 ovarian = tested on: IGROV1 ovarian

Compound	growth (SK-MEL-2 melanoma)	growth (EKVX NSCLC)	growth (SN12C renal)	growth (UO-31 renal)	growth (TK-10 renal)	growth (ACHN renal)	growth (CAKI-1 renal)	growth (A498 renal)	growth (MOLT-4 leukemia)	growth (SR leukemia)	growth (RPMI-8226 leukemia)	growth (OVCAR-8 ovarian)	growth (SK-OV-3 ovarian)	growth (OVCAR-3 ovarian)	growth (HS 578T breast)	growth (NCI/ADR-RES ovarian)	growth (OVCAR-5 ovarian)	growth (OVCAR-4 ovarian)	growth (IGROV1 ovarian)
COc1ccc(C(=O)COc2ccc(/C=C3\Oc4ccccc4C3=O)cc2)cc1	103%	99%	97.2%	-44.4% (active)	136%	101%	91%	106%	81.7%	108%	89%	98.9%	103%	102%	100%	91.8%			
Cc1ccc(C(=O)COc2cccc(/C=C3\Oc4ccccc4C3=O)c2)cc1	105%	97.1%	105%	-37.1% (active)	114%	97.6%	47.6%	147%	73.8%	71.9%	106%	106%	134%	96.6%	322%	88.3%	106%	85.7%	
N#C/C(=C/C=C/c1cccc(Cl)c1)S(=O)c1ccccc1 (stereo not drawn)	-12.3% (active)	-56.3% (active)	-55.4% (active)	-65.6% (active)	-82.5% (active)	-82.6% (active)	-68.2% (active)	-69.9% (active)	-0.839% (active)	1.43% (active)	-13.4% (active)		19.6%	-86.1% (active)	11.6%	7.8% (active)	-45.1% (active)	-52.9% (active)	-25.7% (active)
COc1cc(N=Nc2cc(Cc3ccc(N(C)C)cc3)c(N)cc2N(C)C)c2ncccc2c1	29.4%	8.8% (active)	31.2%	-12.6% (active)	32.3%	-58.5% (active)	13.5%	-8.31% (active)	-13.2% (active)	-13.5% (active)	-53.4% (active)	-37% (active)	-0.131% (active)	-28.7% (active)	18.3%	-17.8% (active)	42.8%		7.41% (active)
NC1=NCc2nc3ccccc3c(=O)n2C1	92.8%	107%	98%	70.1%	106%	99.5%	92.7%	110%	91.2%	93.1%	79.1%		117%	101%	111%	96.8%	85.8%	106%	101%
N#Cc1c(N2CCNCC2)nc2sc3cc(Cl)c(Cl)cc3n2c1=N	112%	98.8%	93.2%	80.8%	141%	102%	101%	115%	70.4%	116%	80.2%	94.5%	84.7%	107%	114%	106%	131%	85.5%	
Nc1nc(N)c2c(n1)NC(c1ccccc1)C1CCc3ccccc3C1=N2 (stereo not drawn)	86.6%	39.2%	66%	55.9%	36%	39.3%	34.1%	42.5%	15.1%	19.3%	24.5%		57.9%	38.4%	71.2%	23.9%	112%	27.3%	92.2%
NC(=N\N=C/c1cccc([N+](=O)[O-])c1)/C(N)=N\N=C/c1cccc([N+](=O)[O-])c1	75%	79.5%	86.8%	107%	27.6%	94%	53.8%	61.5%	86%	71.3%	70.5%	57.8%	61.1%	42.9%	-11.6% (active)	80.5%	101%		96.1%
CC1(C)CC[C@]2(C(=O)N3CCOCC3)CC[C@]3(C)C(=CC[C@@H]4[C@@]5(C)CC[C@H](OC(=O)c6cccnc6)C(C)(C)[C@@H]5CC[C@]43C)[C@@H]2C1	84.4%	88.2%	74.4%	62.9%	83%	45.3%	40.1%	70.3%	49%	53.7%	35.5%		88.2%	53.2%	86.7%	89.9%	75.5%	60.7%	69.7%
CC/C=C\C[C@H](O)C/C=C1/C(=O)C=C[C@@H]1C/C=C\CCCCO	62.5%	69.3%	-15.9% (active)	-74.2% (active)	5.32% (active)	-69.3% (active)	0.105% (active)	100%	8.39% (active)	-5.23% (active)	-12.9% (active)	-27.5% (active)	83.2%	2.43% (active)	75.6%	9.46% (active)		49.7%	15.5%
N#Cc1nc2c(S(=O)(=O)c3ccc(Cl)cc3)c(N)n(Nc3cccc(Cl)c3)c2nc1C#N	121%	33.3%	56.8%	63%	36.3%	67.7%	88.5%	49.2%	49.5%	-6.78% (active)	3.39% (active)	24%	50.2%	59.4%	31.2%	79.6%	68.4%	42.6%	
N/C(=N\c1nc2ccccc2s1)NC(=O)Nc1cccc(Cl)c1	28.9%	49.7%	40.9%	46.8%	69.2%	44.7%	23.9%	10.7%	31.1%	14.8%	41.6%	47.7%	41.9%	15.8%	17.5%	11.8%			35.5%
CCN(CC)c1nc(SCC(=O)Nc2nc3ccc(C)cc3s2)nc(-c2ccccc2)c1C#N	92%	81%	94%	68.8%	94.6%	94.8%	75.4%	81%	79.7%	2.23% (active)	61.4%	89.5%	93.7%	93.2%	83.4%	96.4%		80.7%	65.7%
COc1ccc2[nH]c(O)c(/C=c3/cc4c(c(-c5cc(OC)c(OC)c(OC)c5)n3)=Nc3ccccc3-4)c2c1	83%	81.3%	80.6%	51.5%	98%	72%	71.6%	43.3%	23.5%	10.4%	1.39% (active)	42%	113%	74.5%	73.9%	39.4%	116%		85.8%
Cc1ccc2[nH]c(=O)c3c(c2c1)OC(N)=C(C#N)C31c2cc(Br)ccc2-c2ccc(Br)cc21	77.1%	60.3%	82.7%	58.3%	84.2%	62.3%	49.1%	79.7%	62.3%	72.2%	3.77% (active)		91.8%	58.9%	70.8%	82.3%	61.1%	21%	40.1%
O=C(NC(CSSCC(NC(=O)c1ccccc1)C(=O)O)C(=O)O)c1ccccc1 (stereo not drawn)	97.3%	103%	102%	91.8%	101%	102%	91.6%	86.1%	-1.1% (active)	15.3%	104%	104%	102%	99.6%	96.3%	97.3%	105%		96.7%
Cn1c2c(c3ccc(Cl)c(Cl)c31)C(C#N)C1(CCNCC1)NC2=O (stereo not drawn)	11.5%	46.2%	44.2%	31.7%	38.3%	26.8%	29.6%	44.9%	15.6%	13.6%	14.2%		68.7%	48.1%	35.1%	68.5%	62.1%	53.5%	-19.3% (active)
